{
  "source": "PubChem BioAssay AID463173",
  "about": "(ICCB-Longwood Screening Facility, Harvard Medical School, 2010)",
  "note": "About 4,300 (8.3%) of roughly 52,000 compounds were called active. This excerpt belongs to a sample that is enriched for actives. A number with no mark means an inactive call. Rule as the data show it: active = survival mostly below about 52% (no sharp cut-off); inactive = mostly above about 56%.",
  "data": [
    {"system": "DeltatarO mutant", "assay": "growth inhibition of S. aureus wild type versus tarO mutant, primary screen, teichoic acid synthesis inhibitors, RN4220, OD600 (AID 463173)", "conditions": "OD600, 18 h, hits give low values, screened at 18.75 µg/mL (by protocol)", "values": [
      {"smiles": "CC(Oc1ccccc1)C(=O)Nc1ccc(C(=O)OCc2cc(=O)n3ccsc3n2)cc1", "note": "(centres undefined)", "survival": "87%"},
      {"smiles": "O=C(CSc1nc2cc(C(=O)NC3CCCC3)ccc2c(=O)n1CC1CCCO1)c1cccc(Cl)c1", "note": "(centres undefined)", "survival": "20% (active)"},
      {"smiles": "COc1ccc(Cl)cc1NC(=O)CN1Cc2ccccc2C1=O", "survival": "100%"},
      {"smiles": "CCOc1ccc(C(=O)NCCSc2c(C)[nH]c3ccccc23)cc1OCC", "survival": "56%"},
      {"smiles": "COc1ccc(-c2cn3c(n2)sc2cc(C(=O)NCc4cccs4)ccc23)cc1", "survival": "55% (active)"},
      {"smiles": "Cc1ccc(CN2CCSc3ccc(C(=O)N4CCN(c5cc(C)ccc5C)CC4)cc32)cc1", "survival": "25% (active)"},
      {"smiles": "O=C(NCc1ccco1)C(Sc1ccccc1)c1ccccc1", "note": "(centres undefined)", "survival": "101%"},
      {"smiles": "CCOc1ccc(NC(=O)C2CC(=O)N(c3ccc(C(C)C)cc3)C2)cc1", "note": "(centres undefined)", "survival": "91%"},
      {"smiles": "Cc1ccc(OCCCn2c(CCNC(=O)C3CCCCC3)nc3ccccc32)c(C)c1", "survival": "64%"},
      {"smiles": "Cc1ccc2nc(-c3ccc(F)cc3)c(NC(C)(C)CC(C)(C)C)n2c1", "survival": "12% (active)"},
      {"smiles": "CCc1ccccc1NC(=O)Cn1nc(C(F)(F)F)c2c1CCCC2", "survival": "77%"},
      {"smiles": "COc1ccc(C(=O)Nc2ccc(-c3cc4ccccc4oc3=O)c(C)c2)cc1OC", "survival": "69%"},
      {"smiles": "COc1ccccc1OCC(=O)Nc1nc2c(s1)CC(C)CC2", "note": "(centres undefined)", "survival": "69%"},
      {"smiles": "CCc1c(C)nc2nncn2c1NCc1ccccc1", "survival": "85%"},
      {"smiles": "CCOc1ccccc1CNS(=O)(=O)c1ccc(-c2coc(C)n2)cc1", "survival": "94%"},
      {"smiles": "Cc1cc(=O)n2c(C(=O)Nc3ccc(C)c(Cl)c3)c(C(=O)Nc3ccccc3)sc2n1", "survival": "56% (active)"},
      {"smiles": "CCc1ccccc1NC(=O)C1CCC(CNS(=O)(=O)c2ccc3c(c2)CC(C)N3C(C)=O)CC1", "note": "(centres undefined)", "survival": "91%"},
      {"smiles": "Cc1c(Cl)cccc1NC(=O)Cn1nnc2sc3c(c2c1=O)CCCC3", "survival": "75%"},
      {"smiles": "Cc1cc(C)cc(-n2c(SCC(=O)N3CCC(C)CC3)nc3c([nH]c4ccccc43)c2=O)c1", "survival": "17% (active)"},
      {"smiles": "COc1ccccc1CNC(=O)C1CCN(S(=O)(=O)c2c(C)noc2/C=C/c2c(C)cc(C)cc2C)CC1", "survival": "79%"},
      {"smiles": "COc1ccc2c(c1)c1c(c(=O)n(-c3ccccc3C)c(=O)n1CC(=O)NCc1ccc(C)cc1)n2C", "survival": "75%"},
      {"smiles": "Cc1ccc(-n2ncc(C(=O)NCCN3CCN(C)CC3)c2C2CCN(C(=O)OC(C)(C)C)CC2)c(C)c1", "survival": "92%"},
      {"smiles": "COC(=O)c1ccc(Cn2c(SCc3cccc(C)c3)nc3ccncc32)cc1", "survival": "83%"},
      {"smiles": "CCOc1ccc(NC(=O)CSc2cn(CCNC(=O)c3ccccc3F)c3ccccc23)cc1", "survival": "71%"}
    ]}
  ]
}
